The target of assay [1] is Lysosomal acid glucosylceramidase (Homo sapiens) (UniProt P04062). Nature of the assay: Glucocerebrosidase-p2 (AID 348; in the data active = potency below about 10 µM; note: potency is the fitted concentration of half-maximal effect). The note with it: purified GBA, blue fluorogenic substrate, 40 min. The method, boiled down: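 Normal human glucocerebrosidase (0.2 nM) with blue fluorogenic substrate (80 uM final) in citrate/phosphate pH 5.9 with 10mM sodium taurocholate, 0.01% tween-20; 40 min RT, NaOH/glycine stop; fluorescence Ex 365/Em 440; AC50 from a titration from 0.6 nM upwards.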

A short description of assay [2]: AP1 Signaling Pathway (AID 357; active = well fitted curve in either direction with a large enough effect, not every such curve was filed as active;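 note: ME-180 reporter cells stimulated with EGF at its EC50 level; % is set by controls: 0 for no effect and ±100 for the full control effect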). The note with it: ME-180 AP-1-bla reporter, EGF-induced, beta-lactamase ratio, 5 h; at 7.69 µM (top of the series) unless noted. The method, boiled down:
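First, ME-180 AP-1-bla cells were cultured overnight at 37 °C in low-serum Opti-MEM. Next, titrated compounds with EC50 EGF were incubated 5 hours. Finally, CCF4 was added for 2.5 hours and the 460/530 nm ratio recorded.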

The target in assay [3] is Cytochrome P450 1A2 (Homo sapiens) (UniProt P05177). Nature of the assay: p450-cyp1a2 (AID 410; calls by dose curve; note: potency is the fitted concentration of half-maximal effect). The note with it: recombinant CYP1A2, luciferin-ME demethylation, luminescence; series mostly up to 57 µM. In outline:
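20nM CYP1A2, 100uM Luciferin-ME (=Km), 100mM KPO4; cpd 10 min RT; +NADPH regen, 60 min RT; stop/detect 20 min; luminescence. Normalized to furafylline 57 uM = full inhibition.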

Assay [4] is described as follows: NFAT Signaling Pathway (AID 444; active = well fitted curve in either direction with a large enough effect, not every such curve was filed as active;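 note: carbachol stimulus at about its EC50 of 1 µM final; % is set by controls: 0 for no effect and ±100 for the full control effect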). The note with it: Jurkat NFAT-bla M1, carbachol, beta-lactamase ratio, 5 h; at 7.69 µM (top of the series) unless noted. The method, boiled down: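 Read-out: CCF4 FRET ratio (460 nm/530 nm) after 1 h RT dye loading, used for %activity and AC50 from titration series. Cells: Jurkat NFAT-β-lactamase/M1 line, treated with compound plus 1 uM carbachol for 5 h, 37 °C.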

A short description of assay [5]: Stat Signaling Pathway (AID 446; active = well fitted curve in either direction with a large enough effect, not every such curve was filed as active;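 note: ME-180 cervical cancer cells given 40 pM IL-6 alongside compound; SIE-controlled beta-lactamase reporter measured as 460/530 nm FRET emission ratio; % is set by controls: 0 for no effect and ±100 for the full control effect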). Particulars: ME-180 (cervical carcinoma) SIE beta-lactamase reporter, IL-6 stimulated, 5 h; at 7.69 µM (top of the series) unless noted. In outline: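 Normalization used AC90 stimulation (300 pM IL-6) and AC90 inhibition (125 nM pan-JAK inhibitor at 40 pM IL-6). The underlying signal is SIE-driven beta-lactamase in ME-180 cells after 5 h IL-6 exposure with compound.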

For assay [6], the target named is Glucocorticoid receptor (Homo sapiens) (UniProt P04150). As to the kind of experiment: GR-GFP Redistribution (AID 450;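 active = compounds whose dose series gives a full or clear partial fitted curve of increased nuclear translocation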; note: potency is the fitted concentration of half-maximal effect). The note with it: U2OS GR-GFP nuclear translocation, laser cytometry, 2 h.
The target is the same in assay [7]. As to the kind of experiment: GR-EFC Redistribution (AID 451; calls by dose curve; note: potency is the fitted concentration of half-maximal effect). Particulars: CHO-K1 GR-EFC translocation, beta-gal luminescence, 2 h. The method, boiled down: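 Translocation of GR-ED fusion to nuclear EA restores b-gal, read by luminescence after 1 h room-temperature detection. Engineered CHO-K1 biosensor cells, 1,000/well, exposed 2 h at 37 C to titrations up to 46 uM final.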

Assay [8] concerns the target Cytochrome P450 3A4 (Homo sapiens) (UniProt P08684). Nature of the assay: qHTS Assay for Activators of Cytochrome P450 3A4 (AID 885). Note: nearly all actives have a fitted effect of over 65% in size. Particulars: recombinant CYP3A4, Luciferin-PPXE luminescence, 60 min; series mostly up to 57.1 µM. The method, boiled down:
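Human CYP3A4 dealkylates Luciferin-PPXE to luciferin, which luciferase detection converts to light. Substrate was at its KM (25uM), buffer 200mM KPO4, reaction 60 min at RT.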
A general note: In qHTS, concentration-response curves come from the screen itself.

The target in assay [9] is Cytochrome P450 2C19 (Homo sapiens) (UniProt P33261). Nature of the assay: qHTS Assay for Inhibitors and Substrates of Cytochrome P450 2C19 (AID 899). Note: potency is the fitted concentration of half-maximal effect; nearly all actives have a fitted effect of over 60% in size. The note with it: recombinant CYP2C19, luciferin-H EGE luminescence; series mostly up to 57.1 µM. In outline: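 5nM enzyme + 10uM Luciferin-H EGE (=KM), 50mM KPO4; cpd pin-transferred, 10 min 37C; NADPH regen, 60 min 37C; stopped w/ luciferin detection reagent, 20 min; luminescence. Normalized to 57uM ketoconazole (AC100).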

The target of assay [10] is Dual specificity protein kinase CLK4 (Homo sapiens) (UniProt Q9HAZ1). As to the kind of experiment: qHTS Assay for Inhibitors of CDC-like Kinase 4 (Kinase-Glo Assay) (AID 1770). Note: potency is the fitted concentration of half-maximal effect; nearly all actives have a fitted effect of over 65% in size. The note with it: recombinant Clk4, Kinase-Glo ATP depletion luminescence; series mostly up to 66.7 µM. The method, boiled down: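 Clk4 25 nM, RS peptide 100 uM, ATP 1 uM, pH 7.5 Tris, 10 mM MgCl2, 2.5 mM DTT; 4.5 h RT; ATP depletion read by Kinase-Glo luminescence.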

Assay [11] shares this target. As to the kind of experiment: qHTS Assay for Inhibitors of CDC-like Kinase 4 (ADP-Glo Assay) (AID 1771). Note: potency is the fitted concentration of half-maximal effect; nearly all actives have a fitted effect of over 70% in size. Particulars: recombinant CLK4, ADP-Glo luminescence; series mostly up to 80 µM. The method, boiled down:
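25 nM Clk4, 100 uM RS peptide, 1 uM ATP (final); 2 mM MgCl2, 0.5 mM EGTA, 2.5 mM DTT, 0.01% Triton X-100; 1 hr RT. ADP-Glo readout: ATP depletion 45 min, conversion/luciferase 30 min, luminescence.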

Assay [12] has the same target. Nature of the assay: qHTS Assay for Inhibitors of CDC-like Kinase 4 (ADP-FP Assay) (AID 1795). Note: potency is the fitted concentration of half-maximal effect; nearly all actives have a fitted effect of over 60% in size. The note with it: Transcreener ADP fluorescence polarization; series mostly up to 50 µM. The method, boiled down:
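Kinase activity was followed as ADP output, converted from fluorescence polarization with a calibration curve. Reactions ran one hour at low ATP (1 uM) with RS peptide substrate.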

The target of assay [13] is Ubiquitin carboxyl-terminal hydrolase 1 (Homo sapiens) (UniProt O94782). As to the kind of experiment: Inhibitors of USP1/UAF1: Pilot qHTS (AID 504865).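 Note: rhodamine fluorescence freed from ubiquitin-rhodamine substrate followed over time; top concentration of the series differs between compounds; % is set by controls: 0 for no effect and ±100 for the full control effect; nearly all actives have a fitted effect of over 35% in size.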 The note with it: purified USP1/UAF1, Ub-rhodamine cleavage fluorescence; series mostly up to 54.9 µM. In outline: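 Enzyme-free wells gave the negative control, while test wells held 1nM USP1/UAF1 preincubated with compound for 15 min at room temperature. Ub-Rho at 150nM final started the reaction, and fluorescence at 480/540 nm was recorded kinetically.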

Assay [14] has as its target Calcium and integrin-binding protein 1 (Homo sapiens) (UniProt Q99828). As to the kind of experiment: Primary qHTS for Identification of Calcium Integrin Binding Protein 1 (CIB1) Competitor (AID 1508620).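 Note: GST tagged CIB1 binding a fluorescein labelled alphaIIb integrin peptide tracer; top concentration of the series differs between compounds; % is set by controls: 0 for no effect and ±100 for the full control effect.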 The note with it: CIB1-GST / FITC-alphaIIb peptide fluorescence polarization; series mostly up to 114 µM. In outline: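 CIB1-GST (1 uM final) and compound incubated 15 min at room temperature before adding FITC-alphaIIb peptide tracer (100 nM final). Competition for binding read by fluorescence polarization (ex 480, em 540) after another 15 min at room temperature.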

Assay [15] can be described thus: Primary qHTS for small molecule stabilizers of the endoplasmic reticulum resident proteome: Secreted ER Calcium Modulated Protein (SERCaMP) assay (AID 1508630). Note: % is set by controls: 0 for no effect and ±100 for the full control effect. The note with it: SH-SY5Y GLuc-SERCaMP (Gaussia luciferase released on ER calcium loss) secretion, thapsigargin, luminescence; series mostly up to 38.4 µM. The method, boiled down:
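The SH-SY5Y reporter protocol was run at 3 concentrations up to 38.3 uM (primary) or 11 concentrations (follow-up): 16 h compound, 100 nM thapsigargin for 4 h, then extracellular luciferase luminescence.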

Assay [16] has as its target Mitogen-activated protein kinase 10 (Mus musculus) (UniProt Q61831). As to the kind of experiment: JNK3 AlphaScreen Assay (AID 530; active = well fitted curve in either direction with a large enough effect, not every such curve was filed as active). Particulars: JNK3 lysate, c-Jun phosphorylation; series mostly up to 57.1 µM. The method, boiled down:
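Kinase buffer: 20 mM Tris-HCl pH 7.6, 10 mM MgCl2, 1 mM DTT, 0.1 mM Na3VO4, 0.01% Tween-20; ATP 10 uM. Substrate biotin-GST-cJun(1-79), enzyme from activated HepG2 lysates. Detection by Ser73 phospho-antibody AlphaScreen.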
In general terms: In Alpha technology, singlet oxygen from a donor bead excites a nearby acceptor bead.

Assay [17] concerns the target Cytochrome P450 3A4 (Homo sapiens) (UniProt P08684). Nature of the assay: qHTS Assay for Inhibitors and Substrates of Cytochrome P450 3A4 (AID 884). Note: potency is the fitted concentration of half-maximal effect; nearly all actives have a fitted effect of over 50% in size. Particulars: recombinant CYP3A4, Luciferin-PPXE luminescence; series mostly up to 57.1 µM. In outline:
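Luminescent readout of luciferin produced by CYP3A4 (20 nM) dealkylation of Luciferin-PPXE, 25 uM (its KM). NADPH-driven reaction ran 60 min at RT after 10 min compound preincubation; data scaled to 57 uM ketoconazole as 100% inhibition.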

Assay [18] is described as follows: Confirmation and Secondary Assay for Modulators of Hemoglobin Beta Chain Splicing at IVS2 654 locus (AID 910).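 Note: HeLa cells stably carrying EGFP split by mutant beta-globin IVS2-654 intron; per-well total GFP intensity by laser scanning cytometry after 2-day treatment; % of control where 0% means no effect.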 The note with it: HeLa EGFP-654 splicing reporter, GFP fluorescence, 48 h; series mostly up to 38.3 µM. The method, boiled down:
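Readout: per-well total peak green fluorescence (488 nm ex, 500–520 nm em) from objects 5–250 µm, reflecting correct splicing of an EGFP-654 reporter. Compounds were applied for 2 days at 37 °C to overnight-plated HeLa EGFP-654 cells; controls were DMSO and 500 nM IVS2-654 PNA.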

A short description of assay [19]: Confirmation and Secondary Assay for Modulators of Hemoglobin Beta Chain Splicing at IVS2 705 locus (AID 930).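 Note: HeLa cells stably expressing the EGFP-705 splicing reporter; GFP fluorescence per well restored by corrected splicing of the IVS2-705 intron in EGFP; % of control where 0% means no effect.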 The note with it: HeLa EGFP-705 splicing reporter, GFP fluorescence, 48 h; series mostly up to 38.3 µM. The method, boiled down: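 Per-well GFP, captured at 1 x 8 µm resolution with 488 nm excitation, served as the read-out for HeLa EGFP-705 cells incubated 2 days with test compound versus DMSO.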

A short description of assay [20]: qHTS Assay for Lipid Storage Modulators (AID 1519; calls by dose curve). The note with it: Drosophila S3 cells, BODIPY lipid droplet/cell ratio, laser cytometry, cells loaded with oleic acid. The method, boiled down: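 Cells seeded at 5,000 per well were treated with compounds over a concentration series and loaded with oleic acid (400 uM, as added). Lipid droplet fluorescence (488 nm excitation, 500-530 nm channel) was read by laser-scanning cytometry and normalized to 20 uM Triacsin C.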

Assay [21] addresses N-terminal Xaa-Pro-Lys N-methyltransferase 1 (Homo sapiens) (UniProt Q9BV86). Nature of the assay: Confirmatory qHTS for Inhibitors of N-terminal methyltransferase 1 (NTMT1): MTaseGlo Assay (AID 1645874).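 Note: luminescence from SAH made as NTMT1 methylates SPKRIA peptide using SAM; 0% = DMSO control and -100% = no-enzyme control; nearly all actives have a fitted effect of over 65% in size.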 The note with it: NTMT1 enzyme, MTase-Glo SAH luminescence; series mostly up to 100 µM. The method, boiled down:
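Inhibition was derived from luminescence after SAH-to-ATP conversion, scaled between no-enzyme and DMSO wells, then fitted by 4-parameter Hill. Conditions: 125 nM NTMT1, 100 uM SAM, 1 uM SPKRIA, 30 min RT.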

Results filed as inconclusive are left out. Activity calls are given as the source filed them. Unless noted, calls come from the whole dose curve; as a rule, active = well fitted curve in the direction sought with a large enough effect; inconclusive = small, poorly fitted or top-dose-only effect, or another doubt; inactive = no such curve, though single readings can be large; an effect the other way counts as inactive or inconclusive.

Sequence of Calcium and integrin-binding protein 1 (Homo sapiens) (Q99828 whole entry, looked up): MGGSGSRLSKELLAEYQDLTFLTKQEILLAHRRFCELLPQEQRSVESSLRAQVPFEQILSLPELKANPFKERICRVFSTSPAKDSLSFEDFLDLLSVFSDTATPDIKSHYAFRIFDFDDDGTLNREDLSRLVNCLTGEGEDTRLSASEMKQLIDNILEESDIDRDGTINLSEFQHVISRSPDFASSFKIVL
Sequence of Cytochrome P450 3A4 (Homo sapiens) (P08684 whole entry, looked up): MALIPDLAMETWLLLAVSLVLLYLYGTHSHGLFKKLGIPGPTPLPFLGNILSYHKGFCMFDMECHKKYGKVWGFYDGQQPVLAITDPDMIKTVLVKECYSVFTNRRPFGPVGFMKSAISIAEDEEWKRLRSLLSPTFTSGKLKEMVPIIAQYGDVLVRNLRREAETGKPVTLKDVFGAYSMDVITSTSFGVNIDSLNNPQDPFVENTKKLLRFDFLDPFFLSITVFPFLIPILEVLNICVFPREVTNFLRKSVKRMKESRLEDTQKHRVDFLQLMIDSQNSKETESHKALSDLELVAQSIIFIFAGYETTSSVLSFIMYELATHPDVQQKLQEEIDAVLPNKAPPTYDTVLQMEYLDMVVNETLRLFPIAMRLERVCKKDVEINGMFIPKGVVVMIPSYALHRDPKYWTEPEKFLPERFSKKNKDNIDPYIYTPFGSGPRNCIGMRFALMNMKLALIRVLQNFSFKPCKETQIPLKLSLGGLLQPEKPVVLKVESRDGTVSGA
Sequence of Dual specificity protein kinase CLK4 (Homo sapiens) (Q9HAZ1 whole entry, looked up): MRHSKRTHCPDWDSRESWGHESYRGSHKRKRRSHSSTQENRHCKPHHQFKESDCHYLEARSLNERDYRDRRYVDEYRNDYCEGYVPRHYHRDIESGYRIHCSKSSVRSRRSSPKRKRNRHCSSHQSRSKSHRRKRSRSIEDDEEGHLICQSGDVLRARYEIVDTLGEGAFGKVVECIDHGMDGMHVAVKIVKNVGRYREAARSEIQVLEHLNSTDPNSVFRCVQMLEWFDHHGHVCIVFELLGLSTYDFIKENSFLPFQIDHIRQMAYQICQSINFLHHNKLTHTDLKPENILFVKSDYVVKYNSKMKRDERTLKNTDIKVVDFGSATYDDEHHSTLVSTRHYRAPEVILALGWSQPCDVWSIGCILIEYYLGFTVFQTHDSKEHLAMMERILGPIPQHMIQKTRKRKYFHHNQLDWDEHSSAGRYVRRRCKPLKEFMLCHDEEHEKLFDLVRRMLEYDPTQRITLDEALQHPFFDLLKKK
Sequence of Glucocorticoid receptor (Homo sapiens) (P04150 whole entry, looked up, the tested form may be a part): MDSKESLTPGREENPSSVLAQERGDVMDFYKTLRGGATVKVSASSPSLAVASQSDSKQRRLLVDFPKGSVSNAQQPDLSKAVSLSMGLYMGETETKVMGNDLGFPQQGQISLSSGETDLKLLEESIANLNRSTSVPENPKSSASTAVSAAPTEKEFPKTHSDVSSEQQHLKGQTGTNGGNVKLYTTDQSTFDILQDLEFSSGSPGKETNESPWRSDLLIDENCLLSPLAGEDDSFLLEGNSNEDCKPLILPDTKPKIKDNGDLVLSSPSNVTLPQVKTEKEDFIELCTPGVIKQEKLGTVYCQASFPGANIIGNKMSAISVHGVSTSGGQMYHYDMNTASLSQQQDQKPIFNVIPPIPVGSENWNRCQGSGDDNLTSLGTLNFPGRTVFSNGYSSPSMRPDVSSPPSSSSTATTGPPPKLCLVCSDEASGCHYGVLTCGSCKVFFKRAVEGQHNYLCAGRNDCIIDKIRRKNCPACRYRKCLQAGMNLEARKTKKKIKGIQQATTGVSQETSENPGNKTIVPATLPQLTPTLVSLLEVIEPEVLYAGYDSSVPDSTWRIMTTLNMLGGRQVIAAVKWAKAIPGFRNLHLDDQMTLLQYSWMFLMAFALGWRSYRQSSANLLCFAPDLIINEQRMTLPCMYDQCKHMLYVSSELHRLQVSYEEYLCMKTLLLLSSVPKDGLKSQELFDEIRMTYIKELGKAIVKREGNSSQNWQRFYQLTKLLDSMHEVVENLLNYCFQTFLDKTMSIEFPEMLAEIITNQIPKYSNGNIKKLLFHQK
Sequence of Cytochrome P450 1A2 (Homo sapiens) (P05177 whole entry, looked up): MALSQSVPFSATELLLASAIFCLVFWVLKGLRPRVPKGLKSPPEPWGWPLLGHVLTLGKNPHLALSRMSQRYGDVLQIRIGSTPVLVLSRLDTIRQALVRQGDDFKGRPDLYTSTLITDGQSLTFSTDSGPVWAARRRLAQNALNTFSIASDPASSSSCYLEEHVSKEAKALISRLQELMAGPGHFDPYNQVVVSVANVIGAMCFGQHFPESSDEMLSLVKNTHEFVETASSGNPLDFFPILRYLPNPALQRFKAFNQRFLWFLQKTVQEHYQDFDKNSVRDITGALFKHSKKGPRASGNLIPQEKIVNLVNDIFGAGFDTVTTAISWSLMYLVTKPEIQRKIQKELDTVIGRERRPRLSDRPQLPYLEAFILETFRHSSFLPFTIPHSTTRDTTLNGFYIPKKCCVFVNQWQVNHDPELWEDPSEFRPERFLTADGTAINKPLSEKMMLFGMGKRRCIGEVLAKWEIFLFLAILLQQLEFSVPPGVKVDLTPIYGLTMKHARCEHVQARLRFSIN
Sequence of N-terminal Xaa-Pro-Lys N-methyltransferase 1 (Homo sapiens) (Q9BV86 whole entry, looked up): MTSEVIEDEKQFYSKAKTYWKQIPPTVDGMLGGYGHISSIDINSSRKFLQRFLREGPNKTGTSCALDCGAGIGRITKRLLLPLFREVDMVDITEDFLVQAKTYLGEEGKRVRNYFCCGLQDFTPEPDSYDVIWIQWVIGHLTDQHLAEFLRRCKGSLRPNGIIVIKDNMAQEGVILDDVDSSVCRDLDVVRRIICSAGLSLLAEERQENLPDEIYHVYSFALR
Sequence of Cytochrome P450 2C19 (Homo sapiens) (P33261 whole entry, looked up): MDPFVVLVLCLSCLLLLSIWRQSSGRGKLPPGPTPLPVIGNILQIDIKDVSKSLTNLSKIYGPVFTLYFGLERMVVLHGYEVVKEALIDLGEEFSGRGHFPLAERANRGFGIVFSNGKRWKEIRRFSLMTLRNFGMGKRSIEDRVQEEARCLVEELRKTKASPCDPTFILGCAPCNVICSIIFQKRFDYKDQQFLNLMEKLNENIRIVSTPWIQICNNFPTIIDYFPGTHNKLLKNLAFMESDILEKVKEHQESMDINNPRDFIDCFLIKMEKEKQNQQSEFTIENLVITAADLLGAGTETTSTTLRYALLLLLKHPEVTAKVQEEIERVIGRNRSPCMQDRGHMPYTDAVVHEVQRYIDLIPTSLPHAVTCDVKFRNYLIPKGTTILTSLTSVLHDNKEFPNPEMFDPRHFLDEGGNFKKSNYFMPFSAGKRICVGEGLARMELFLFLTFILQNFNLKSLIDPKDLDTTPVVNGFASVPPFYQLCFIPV
Sequence of Lysosomal acid glucosylceramidase (Homo sapiens) (P04062 whole entry, looked up): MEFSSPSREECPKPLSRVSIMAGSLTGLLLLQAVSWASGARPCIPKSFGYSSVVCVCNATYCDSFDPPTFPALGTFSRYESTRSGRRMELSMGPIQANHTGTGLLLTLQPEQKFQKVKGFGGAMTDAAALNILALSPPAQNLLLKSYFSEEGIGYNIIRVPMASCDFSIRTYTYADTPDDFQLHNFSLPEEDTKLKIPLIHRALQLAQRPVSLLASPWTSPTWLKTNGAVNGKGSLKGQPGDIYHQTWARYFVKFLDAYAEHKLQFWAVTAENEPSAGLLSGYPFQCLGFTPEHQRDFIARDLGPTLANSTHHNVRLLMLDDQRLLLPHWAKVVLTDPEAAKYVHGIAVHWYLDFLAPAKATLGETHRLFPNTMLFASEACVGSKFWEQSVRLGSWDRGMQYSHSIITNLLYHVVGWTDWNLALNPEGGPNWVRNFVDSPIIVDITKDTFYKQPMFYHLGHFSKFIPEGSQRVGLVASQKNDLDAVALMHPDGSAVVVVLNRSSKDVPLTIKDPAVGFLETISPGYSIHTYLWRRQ
Sequence of Ubiquitin carboxyl-terminal hydrolase 1 (Homo sapiens) (O94782 whole entry, looked up): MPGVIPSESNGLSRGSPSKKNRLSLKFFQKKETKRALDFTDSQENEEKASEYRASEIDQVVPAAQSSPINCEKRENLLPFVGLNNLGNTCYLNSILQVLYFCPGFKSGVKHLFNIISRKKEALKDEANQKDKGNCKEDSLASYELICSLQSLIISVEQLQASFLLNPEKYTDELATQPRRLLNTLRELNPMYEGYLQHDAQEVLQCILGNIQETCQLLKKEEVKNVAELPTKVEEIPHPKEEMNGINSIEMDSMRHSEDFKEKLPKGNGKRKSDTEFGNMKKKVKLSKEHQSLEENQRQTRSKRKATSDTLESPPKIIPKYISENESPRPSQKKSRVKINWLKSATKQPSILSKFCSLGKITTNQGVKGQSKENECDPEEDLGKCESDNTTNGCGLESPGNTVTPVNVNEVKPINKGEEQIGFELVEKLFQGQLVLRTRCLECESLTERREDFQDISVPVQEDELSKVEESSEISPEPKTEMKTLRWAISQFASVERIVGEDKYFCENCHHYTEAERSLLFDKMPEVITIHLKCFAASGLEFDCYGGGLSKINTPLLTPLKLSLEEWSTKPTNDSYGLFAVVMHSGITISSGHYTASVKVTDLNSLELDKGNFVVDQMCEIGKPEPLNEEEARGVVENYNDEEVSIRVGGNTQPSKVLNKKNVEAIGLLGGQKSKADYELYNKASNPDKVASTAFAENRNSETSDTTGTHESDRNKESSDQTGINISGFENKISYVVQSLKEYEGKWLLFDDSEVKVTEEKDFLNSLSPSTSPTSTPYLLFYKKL

For the compound `c1cncc(CNc2ccnc(-c3ccc4c(c3)OCO4)n2)c1`, the Potency in assay [1] is > 11.4 µM (inactive); in assay [3], 0.126 µM (active); in assay [6] it was > 46 µM (inactive); in assay [7] it was > 46 µM (inactive); in assay [9], 5.01 µM (active); in assay [10] it was 0.0631 µM (active). Also, the Potency in [11] was 0.1 µM (active); in [12] it was 0.0447 µM (active). Besides, the activity change, negative = inhibition is -20.8% (inactive) in assay [2] and 16% (inactive) in [4]. Besides, the activity, negative = inhibition in assay [5] is -10.6% (inactive). The Potency entry in assay [8], in assay [13], in assay [14] and in assay [15] was “inactive” in each case.

In the case of `COc1cccc(-c2ccc3ncnc(NCc4cccs4)c3c2)c1`, the Potency is 0.501 µM (active) in assay [3], > 46 µM (inactive) in assay [6], > 46 µM (inactive) in [7] and 7.94 µM (active) in assay [17]. The activity change, negative = inhibition in assay [4] was 23.9% (inactive); in [20] (at 57.5 µM (top of the series)), -9.22% (inactive). The compound was classed as inactive in [16], in assay [18] and in [19]. The Potency result in assay [8], in [14] and in assay [15] was “inactive” each time. Further, the max response in [20] (measured here: cell count channel max response) is -18.2%; in assay [20] (measured here: lipid channel max response), -23.5%.

As to `O=C(NCCc1ccccc1)C1CCN(c2nc(-c3ccc(Br)cc3)cs2)CC1`, the Potency entry in assay [14] and in [21] was “inactive” in each case.

As for `Cc1cc2c(s1)c1cnn(Cc3cccc(C)c3F)c(=O)c1n2C`, the Potency result in [14] and in assay [21] was “inactive” in each case.
